Compounds without any hit were thinned out: in the full panel of roughly 83,000, 20% have a hit.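 The endpoint reported here, percent growth, reads 100 for growth as untreated, 0 for no net growth and -100 for all cells dead.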 Unmarked numbers belong to inactive results. Calls of active or inactive are those of the source. Rule for the calls: active = growth percent below 10; inactive = the rest.

For the test, the system named is SR leukemia. Briefly: NCI-60 one-dose screen, 48 h (100 = growth as untreated, 0 = no growth, -100 = all killed). The note with it: 10 µM unless noted.
With `NS(=O)(=O)c1ccc(-n2ncc3c(=O)[nH]c(CN4CCN(c5cc6c(cc5F)c(=O)c(C(=O)O)cn6C5CC5)CC4)nc32)cc1`, the growth was 97.2%.
With `COc1cc(C2CC(=O)Nc3c2c(C)nn3-c2nc3ccccc3[nH]2)cc(OC)c1OC` (configuration not stated) the figure was 83.8%.
For the compound `CN1CCCCC1CCN1c2ccccc2Sc2ccc(Br)cc21` (configuration not stated), the growth was -32% (active).
The value for `Cc1ccc(C2CC3c4ccccc4C2C2CCCCN32)cc1` (configuration not stated) was 106%; that for `CCOC(=O)CC(C)=N` was 120%.
Take `N=S(=O)(NC(=O)c1ccc(Cl)cc1Cl)c1ccc(Br)s1` (configuration not stated): the growth was 75%.
The value for `COc1ccc(CN(c2ccc(C)cc2)C2OC(=O)c3ccccc32)cc1OC` (configuration not stated) was 83.8%; that for `c1c2c(cc3c1OCO3)Cc1cc3c(cc1Cc1cc4c(cc1C2)OCO4)OCO3` was 91.9%; that for `CCCCCCCCCCCCS(=O)CC(C)O` (configuration not stated) was 110%.
With `CC1(C)CC(C(=O)OCCCCCCCCCCC[P+](c2ccccc2)(c2ccccc2)c2ccccc2)C(C)(C)N1O` (configuration not stated) the figure was -58.4% (active); with `COc1ccc(/C(=C/c2ccc3ccccc3c2)c2nn[nH]n2)cc1OC`, 15%.
With `Cc1cccc(NC(=O)c2sc3nc4c(cc3c2N)C(=O)CCC4)c1` the figure was 26.2%.
For the compound `O=[N+]([O-])c1cccc(C2CC(c3ccccc3)=Nc3ccccc3S2)c1` (configuration not stated), the growth is -40.3% (active).
With `CS(CCCCN=C=S)=NC(=O)c1c(F)c(F)c(F)c(F)c1F` (configuration not stated) the figure was 2.68% (active); with `COC1C/C(=N\O)C2OC(c3ccccc3)OCC2O1` (configuration not stated), 109%; with `Cc1cc(Nc2nc(N3CCN(C)CC3)nc3ccccc23)n[nH]1`, 20.7%.
With `O=C1Nc2ccccc2/C1=C/C(=N/c1nnc(-c2ccccc2)s1)c1ccccc1` the figure was -23% (active); with `COc1ccc(N(Cc2cc(OC)c(OC)c(OC)c2)C2OC(=O)c3ccccc32)cc1` (configuration not stated), 12.1%; with `O=C1Nc2ccccc2/C1=C/C(=N/c1nnc(-c2ccc(Cl)cc2)s1)c1ccccc1`, -27.6% (active).
With `CC(=O)OCC1OC(OC2=C(CC=C(Cl)Cl)C(=O)c3ccccc3C2=O)C(OC(C)=O)C(OC(C)=O)C1OC(C)=O` (configuration not stated) the figure was -3.56% (active); with `O=C(/C=C/c1ccc(B(O)O)cc1)/C=C/c1ccc(B(O)O)cc1`, 8.8% (active).
Turning to `Cc1cc2cc3cc(C)c(N(C)C)cc3[n+](C)c2cc1N(C)C`, the growth was 76.9%.
